Data on 8 molecules can be found in PubChem BioAssay.

For some assays here: Measured potencies and affinities stand elsewhere. Activity calls are given as the source filed them.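 The calls were made as follows, unless noted: active = primary screen hit whose fluorescence ratio, in both repeats, exceeds the weak agonist control mean by 3 SD; inactive = the rest.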

Assay [1] concerns TRPC4 beta (transient receptor potential cation channel C4), mouse. Description: activators of mouse TRPC4 channel, confirmation, cell-based, Fluo4 calcium, HEK293 TRPC4beta/mu-opioid, duplicates, 10 µM (AID 2426;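 active = fluorescence ratio normalized to control raised more than 50% in primary screen plus both repeat runs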;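 as to activation: percent rise of integrated ratio over buffer wells lacking compound which define 0%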). The conditions noted are these: Fluo4 calcium fluorescence, at 10 µM; stronger effect = higher value.
In assay [2] the test system is transient receptor potential cation channel C4 beta (TRPC4), mouse. The assay can be described thus: activators of mouse TRPC4 channel, confirmation, cell-based, second round, Fluo4, HEK293 TRPC4beta/mu-opioid, 1 µM (AID 2461;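 active = primary screen active and over 50% activation in each of two duplicate runs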;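 as to activation: 0% = wells without test compound as baseline of integrated fluorescence ratio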). The conditions noted are these: Fluo4 calcium fluorescence, at 1 µM; stronger effect = higher value.
For assay [3], the system named is TRPC4 (transient receptor potential cation channel C4 beta), mouse. The assay can be described thus: positive allosteric modulators of mouse TRPC4, confirmation, cell-based, second round, Fluo-4, HEK293 TRPC4beta/mu-opioid, 1 µM (AID 2554). The conditions noted are these: DAMGO EC20, Fluo-4 calcium flux, at 1 µM; stronger effect = higher value.
The subject of assay [4] is TRPC4 beta (transient receptor potential cation channel C4), mouse. Description: positive allosteric modulators of mouse TRPC4, confirmation, cell-based, Fluo-4, HEK293 TRPC4beta/mu-opioid (AID 2555;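 active = primary screen hit whose calcium fluorescence ratio, in both repeats, exceeds the weak agonist control mean by 3 SD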). The conditions noted are these: DAMGO EC20, Fluo-4 calcium flux, at 10 µM; stronger effect = higher value. For orientation: A change in cytosolic calcium serves as a functional read-out for many receptors and channels.

The target in assay [5] is Short transient receptor potential channel 4 (Mus musculus) (UniProt Q9QUQ5). The assay can be described thus: inhibitors of mouse TRPC4 channel, confirmation, cell-based, Fluo4, HEK293 TRPC4beta/mu-opioid (AID 2636;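 active = calcium signal cut by more than 3 SD below the full-agonist control yet still positive, in both repeats and the earlier primary screen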). The conditions noted are these: DAMGO, Fluo4 calcium flux, at 10 µM; stronger effect = higher value.
For assay [6] the target is unchanged. The assay can be described thus: inhibitors of mouse TRPC4 channel, confirmation, cell-based, second round, Fluo4, HEK293 TRPC4beta/mu-opioid, 1 µM (AID 2637;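 active = calcium signal ratio cut to more than 3 SD under the fully stimulated control mean yet still positive, in both repeats and the primary screen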). The conditions noted are these: Fluo4 calcium flux, DAMGO, at 1 µM; stronger effect = higher value.
Assay [7] shares this target. Description: mouse TRPC4 channel activators, dose response, cell-based, HEK293 TRPC4/mu-opioid, Fluo-4 calcium (AID 434937;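 active = primary screen activator hit with a dose response curve and TRPC4 channel activation at any tested dose; inactive = no activation, no dose response, or not a primary hit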).
Assay [8] has the same target. Description: mouse TRPC4 channel inhibitors, dose response, cell-based, HEK293 TRPC4/mu-opioid, Fluo-4 calcium (AID 434942;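 active = primary screen inhibitor hit that blocks the TRPC4 channel at some tested dose, yielding a dose curve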).
Assay [9] addresses Short transient receptor potential channel 6 (Mus musculus) (UniProt Q61143). Description: inhibition of mouse TRPC6 channel, confirmation, selectivity assay for TRPC4 inhibitor project, cell-based, HEK293, membrane potential dye, duplicate (AID 434948;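 active = active in primary screen and both duplicates, each dropping signal beyond three positive-control SD with fluorescence still positive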). The conditions noted are these: HEK293 TRPC6, membrane potential dye fluorescence, at 10 µM, stimulated with maximal-effect acetylcholine; stronger effect = higher value.

Assay [10] shares this target. Description: activation of mouse TRPC6 channel, confirmation, selectivity assay for TRPC4 activator project, cell-based, HEK293, membrane potential dye, duplicate (AID 434950;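 active = membrane potential signal rise above negative control mean plus 3 SD in both duplicates, also active in the earlier TRPC4 screen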;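 as to activation: 0% = buffer only wells and 100% = acetylcholine maximal-effect wells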). The conditions noted are these: HEK293 TRPC6, membrane potential fluorescence, at 10 µM; stronger effect = higher value.
For assay [11] the target is unchanged. Description: TRPC6 potentiation by TRPC4 potentiator hits, confirmation, selectivity assay for TRPC4 potentiator project, HEK293 cells, membrane potential dye, duplicate (AID 434952;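 active = compound raising the membrane signal above positive-control mean plus 3 SD in both repeats, and a primary screen hit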). The conditions noted are these: HEK293 TRPC6, membrane potential dye fluorescence, at 10 µM, maximal acetylcholine added after compound; stronger effect = higher value.
The target of assay [12] is Short transient receptor potential channel 4 (Mus musculus) (UniProt Q9QUQ5). The assay can be described thus: calcium flux activators in TRPC4/5HT1a cells, counter-screen for TRPC4 activator project, cell-based, second counter screen, HEK293 TRPC4/5HT1a, Fluo-4 (AID 434977;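 active = calcium signal rise above buffer-control mean plus 5 SD in both duplicates, and also a hit in the primary screen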;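 as to activation: plate controls were assay buffer for no effect and maximal serotonin response for full effect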). The conditions noted are these: Fluo-4 calcium flux, at 10 µM; stronger effect = higher value.
A short description of assay [13]: calcium flux inhibitors in TRPC4/5HT1a cells, confirmation, counter-screen for TRPC4 inhibitor project, cell-based, second counter screen, HEK293 TRPC4/5HT1a, Fluo-4 (AID 434978;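 active = primary screen active whose calcium signal fell more than 3 SD beyond the full-serotonin control mean in both duplicate plates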;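 also: serotonin given first at submaximal then at maximal dose after compound preincubation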). The conditions noted are these: Fluo-4 calcium flux, at 10 µM, serotonin added to trigger calcium flux; stronger effect = higher value.
For assay [14], the system named is TRPC4 (mouse), co-expressed with 5HT1a in HEK293. Description: calcium flux potentiators in TRPC4/5HT1a cells, confirmation, counter-screen for TRPC4 potentiator project, cell-based, second counter screen, HEK293 TRPC4/5HT1a, Fluo-4 (AID 434979;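 active = signal rise over 3 SD above mean of control wells given weak agonist, in both repeats and first screen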). The conditions noted are these: Fluo-4 calcium flux, at 10 µM, serotonin added at its EC20 dose; stronger effect = higher value.

Assay [15] is described as follows: calcium flux activation in mu-opioid HEK293 cells, confirmation, counter-screen for TRPC4 activator project, cell-based, HEK293 mu-opioid receptor line (AID 449723;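 active = hit in primary screen, with calcium signal over 5 SD above buffer well mean in both duplicates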;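 also: counter screen cells carry the mu-opioid receptor alone and lack TRPC4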). The conditions noted are these: Fluo-4 calcium fluorescence, at 10 µM; stronger effect = higher value.
Assay [16] in a line: calcium flux enhancement in mu-opioid HEK293 cells, confirmation, counter-screen for TRPC4 allosteric potentiator project, cell-based, HEK293 mu-opioid receptor line (AID 449724;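 active = calcium signal rise more than 3 SD above the low-dose agonist control mean, in both duplicate plates and the primary screen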). The conditions noted are these: Fluo-4 calcium flux, at 10 µM, compound added before EC20 DAMGO stimulus; stronger effect = higher value.
Assay [17] deals with Short transient receptor potential channel 4 (Mus musculus) (UniProt Q9QUQ5). Description: TRPC4 positive allosteric modulators, dose response, cell-based, HEK293 TRPC4/mu-opioid, Fluo-4 calcium, EC20 DAMGO (AID 434941;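 active = earlier screen potentiator hit that boosts the TRPC4 ion channel at some dose, with a dose response; inactive = no potentiation, no dose response, or not a prior hit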;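 also: calcium entry triggered by an EC20 dose of DAMGO at the co-expressed mu-opioid receptor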).

Sequence of Short transient receptor potential channel 4 (Mus musculus) (Q9QUQ5 whole entry, looked up): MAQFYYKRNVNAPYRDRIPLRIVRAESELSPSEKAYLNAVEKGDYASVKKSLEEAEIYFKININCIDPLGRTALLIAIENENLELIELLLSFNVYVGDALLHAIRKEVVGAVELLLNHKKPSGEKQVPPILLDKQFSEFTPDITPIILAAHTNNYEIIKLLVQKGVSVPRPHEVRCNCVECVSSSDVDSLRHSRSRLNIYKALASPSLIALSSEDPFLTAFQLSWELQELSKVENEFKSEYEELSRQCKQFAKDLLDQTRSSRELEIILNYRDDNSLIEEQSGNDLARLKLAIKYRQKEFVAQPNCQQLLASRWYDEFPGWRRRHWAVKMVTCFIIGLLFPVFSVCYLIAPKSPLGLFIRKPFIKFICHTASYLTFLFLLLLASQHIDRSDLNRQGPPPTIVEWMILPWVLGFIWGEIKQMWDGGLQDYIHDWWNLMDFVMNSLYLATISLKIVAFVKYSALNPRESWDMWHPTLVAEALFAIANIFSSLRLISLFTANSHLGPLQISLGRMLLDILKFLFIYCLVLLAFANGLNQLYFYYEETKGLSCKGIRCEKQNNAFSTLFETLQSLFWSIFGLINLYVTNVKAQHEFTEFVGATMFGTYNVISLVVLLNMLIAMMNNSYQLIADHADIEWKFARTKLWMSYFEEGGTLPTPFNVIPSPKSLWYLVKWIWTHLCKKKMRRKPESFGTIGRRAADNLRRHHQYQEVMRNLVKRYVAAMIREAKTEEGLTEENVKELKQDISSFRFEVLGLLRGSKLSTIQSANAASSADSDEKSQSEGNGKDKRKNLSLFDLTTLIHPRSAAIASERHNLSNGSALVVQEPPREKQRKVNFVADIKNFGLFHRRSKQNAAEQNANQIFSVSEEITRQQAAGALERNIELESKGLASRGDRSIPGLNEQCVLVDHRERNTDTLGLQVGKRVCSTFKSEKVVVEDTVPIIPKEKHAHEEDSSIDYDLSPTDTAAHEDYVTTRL
Sequence of Short transient receptor potential channel 6 (Mus musculus) (Q61143 whole entry, looked up): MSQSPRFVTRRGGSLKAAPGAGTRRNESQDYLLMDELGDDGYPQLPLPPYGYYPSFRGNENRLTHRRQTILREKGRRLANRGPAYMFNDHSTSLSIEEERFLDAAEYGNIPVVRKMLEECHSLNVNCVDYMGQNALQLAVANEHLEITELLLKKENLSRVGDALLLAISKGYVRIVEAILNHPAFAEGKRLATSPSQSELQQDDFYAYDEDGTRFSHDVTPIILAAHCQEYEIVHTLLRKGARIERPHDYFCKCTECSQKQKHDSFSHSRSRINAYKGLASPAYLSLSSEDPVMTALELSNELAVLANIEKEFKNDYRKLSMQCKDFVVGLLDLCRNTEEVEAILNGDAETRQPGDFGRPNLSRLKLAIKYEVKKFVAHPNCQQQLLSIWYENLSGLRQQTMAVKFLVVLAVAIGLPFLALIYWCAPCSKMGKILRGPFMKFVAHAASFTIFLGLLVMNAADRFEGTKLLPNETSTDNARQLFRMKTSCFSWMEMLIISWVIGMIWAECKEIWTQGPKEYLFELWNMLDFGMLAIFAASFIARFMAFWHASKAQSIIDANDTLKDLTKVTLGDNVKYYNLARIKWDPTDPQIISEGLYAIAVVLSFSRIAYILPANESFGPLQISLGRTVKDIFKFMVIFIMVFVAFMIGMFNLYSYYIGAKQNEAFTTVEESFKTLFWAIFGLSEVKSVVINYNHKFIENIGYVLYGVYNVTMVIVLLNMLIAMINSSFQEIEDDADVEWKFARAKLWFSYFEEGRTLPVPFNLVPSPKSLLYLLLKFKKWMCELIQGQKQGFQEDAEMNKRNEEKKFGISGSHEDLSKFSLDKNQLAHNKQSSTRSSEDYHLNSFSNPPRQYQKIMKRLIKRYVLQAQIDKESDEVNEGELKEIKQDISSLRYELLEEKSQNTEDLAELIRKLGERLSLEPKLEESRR

Consider `Cc1ccc(Cn2c(=N)c(C(=O)NC3CCCC3)cc3c(=O)n4ccccc4nc32)cc1`, for which, in [1], the activation was 206% (active). For the same molecule, the outcome in assay [2], in assay [4], in assay [5], in assay [6], in [7] and in [8] was inactive. The outcome in assay [9], in assay [10], in [11], in assay [12], in [13] and in assay [15] was inactive. In addition, in [16], the result was inactive. Besides, the potentiation was 8% (active) in assay [3] and 41.6% (active) in assay [14].

For the molecule `CN(C)c1ccc(/C=C/C(=O)c2c(O)c3ccccc3oc2=O)cc1`, the activation in assay [1] was 221% (active); in assay [10], 934% (active); in assay [12], 113% (active); in assay [15] it was 121% (active). The outcome in [2], in assay [3], in [4], in [5], in assay [6] and in [17] was inactive. The outcome in [8], in assay [9], in assay [11], in [13], in assay [14] and in assay [16] was inactive.

For the molecule `COc1ccc(Cl)cc1C(=O)NCCN(C)C`, the result in [1], in assay [2], in assay [3], in [4], in assay [5] and in assay [6] was inactive. The outcome in assay [7], in assay [8], in assay [9], in assay [10], in [11] and in assay [12] was inactive. In addition, the outcome in assay [13], in assay [15] and in assay [16] was inactive. Also, the potentiation in assay [14] was 13.6% (active).

As to `COc1ccc(-n2c3c(cc(C(=O)NNc4ccccc4)c2=O)C(=O)CC(C)(C)C3)cc1`, the activation in assay [1] was 104% (active). The outcome in assay [2], in [3], in assay [4], in assay [5], in assay [6] and in assay [17] was inactive. Also, the outcome in [8], in assay [9], in assay [10], in assay [11], in assay [12] and in [13] was inactive. The result in assay [14], in assay [15] and in [16] was inactive.

Regarding `CCn1c(N2CCN(S(=O)(=O)CC)CC2)nc2ccccc21`, the values for the activation in assay [1] and in [12] were 96% (active) and 19.2% (active), respectively. Also, the result in assay [2], in [3], in [4], in assay [5], in assay [6] and in [17] was inactive. The result in assay [8], in assay [9], in assay [10], in [11], in assay [13] and in assay [14] was inactive. Moreover, the result in assay [15] and in assay [16] was inactive.

As for `COc1ccc(C(CNc2nc(-c3cccnc3)nc3ccccc23)N(C)C)cc1` (stereo not drawn), the activation in assay [1] was 235% (active); in assay [2] it was 84% (active); in assay [12], 18% (active). For the same molecule, the result in [3], in [4], in assay [5], in assay [6], in assay [17] and in assay [8] was inactive. The outcome in [9], in [10], in assay [11], in [13], in [14] and in [15] was inactive. Besides, the outcome in [16] was inactive.

Turning to `Cc1ccc(Cl)cc1N1CCN(C(=O)c2cccc3c(=O)c(C)c(-c4ccccc4)oc23)CC1`, the result in assay [1], in assay [2], in assay [3], in assay [4], in assay [5] and in assay [6] was inactive. Also, the result in assay [7], in [8], in assay [9], in assay [10], in [11] and in [12] was inactive. In addition, the result in assay [13], in assay [15] and in assay [16] was inactive. Also, the potentiation in assay [14] is 21.8% (active).

`O=C(CCN1CCN(Cc2ccccc2)CC1)Nc1ccc(OCc2ccccc2)cc1`: the result in assay [1], in assay [2], in [3], in assay [5], in assay [6] and in assay [7] was inactive. The result in [8], in assay [9], in [10], in assay [11], in [12] and in [13] was inactive. For the same molecule, the result in assay [15] and in assay [16] was inactive. The potentiation in [4] is 12% (active); in [14], 25.1% (active).
